Test results as given in PubChem BioAssay (Tox21).
Results filed as inconclusive are left out. Values without a mark were called inactive. Calls follow the shape of the dose curve; as a rule, active = well fitted activation curve with a large enough effect in the repeat runs; inconclusive = weak or mixed curves; inactive = flat fitted curve, though single readings scatter. Where a SMILES comes first, the peptide text is derived from it.

test: A CellTox Green Cytotoxicity Assay to monitor cytotoxicity in HEK293 cells - 24 hour (AID 1224875); details: CellTox Green fluorescence; series mostly up to 76.8 µM; activity change: at the top concentration; also: nearly all actives have a fitted effect of over 45% in size
Description: National Center for Advancing Translational Sciences [NCATS]
NIH Chemical Genomics Center [NCGC]
U.S. Environmental Protection Agency [EPA]
National Institutes of Environmental Health Sciences [NIEHS]
National Toxicology Program [NTP]
Cell-based models are critical for drug discovery. Determining the natural cytotoxic effects resulting from test compounds is an essential research activity. A CellTox Green Cytotoxicity Assay to monitor cytotoxicity in real time of continues cell culture during 40 hours of the compound treatment was used to screen Tox21 10K library compounds in Hek293 cells. CellTox Green Cytotoxicity Assay is a nonlytic, homogeneous, biofluorescent method to measure cytotoxicity in cell culture after experimental manipulation. The assay system uses a proprietary asymmetric cyanine dye that is excluded from viable cells but preferentially stains the dead cell's DNA. […] Viable cells produce no appreciable increases in fluorescence. Therefore, the fluorescence signal produced by the binding interaction with dead cell DNA is proportional to cytotoxicity.
The mixture of Hek293 cell suspension and reagents were dispensed at 600cells/6 ul/well in 1536-well tissue culture treated black solid bottom plates using a Multidrop dispenser. After the assay plates were incubated at a 37 C/5% CO2 incubator for 5 hours, 23 nL of compounds dissolved in DMSO, positive and negative controls was transferred to the assay plate by a pintool work station. The plates were incubated at 37 C for 40 hours. The fluorescence intensity were measured at 0h, 8h, 16h, 24h, 32h and 40h time points using ViewLux plate reader during compound treatment.
% is scaled to controls: 0 for no effect and ±100 for the full control effect.

Question: For `C[C@@H](O)C(=O)O`, which “activity change” value is on record?
Answer: -9.25%

Question: For `CC/C=C\CCOC(=O)c1ccccc1O`, which “activity change” value is on record?
Answer: -6.06%

Question: For `CCCCOC(=O)[C@H](C)O`, which “activity change” value is on record?
Answer: -1.41%

Question: With `c1ccc2c(CC3=NCCN3)cccc2c1` as the compound, how does the “activity change” value read?
Answer: -0.617% [at 35.3 µM, active compounds read high]

Question: Which “activity change” value does the source give for `OC1(c2ccc(Cl)cc2)CCNCC1` here?
Answer: -8.15% [at 35.3 µM, active compounds read high]

Question: Which “activity change” value does the source give for `CC1(C)O[C@H]2CC(=O)OC[C@]23[C@H]2CC[C@@]4(C)[C@H](c5ccoc5)OC(=O)[C@H]5O[C@]54[C@]2(C)C(=O)C[C@@H]13` here?
Answer: 3.71% [at 35.3 µM, active compounds read high]

Question: For `CSc1cnccn1`, which “activity change” value is on record?
Answer: -10%

Question: Which “activity change” value does the source give for `Cn1c(=O)c2[nH]c(Br)nc2n(C)c1=O` here?
Answer: -6.43% [at 35.3 µM, active compounds read high]

Question: With `CCN(CC)CCN` as the compound, how does the “activity change” value read?
Answer: -8.28% [at 35.3 µM, active compounds read high]

Question: Which “activity change” value does the source give for `NCc1ccc(S(N)(=O)=O)cc1` here?
Answer: -9.89% [at 35.3 µM, active compounds read high]

Question: Which “activity change” value does the source give for `CO/N=C(/C(=O)N[C@@H]1C(=O)N2C(C(=O)[O-])=C(C[n+]3ccn4ncccc43)CS[C@H]12)c1nsc(N)n1` here?
Answer: -1.03% [at 35.3 µM, active compounds read high]

Question: Which “activity change” value does the source give for `CC(=O)CCc1ccc(OC(C)=O)cc1` here?
Answer: -12.5%

Question: Which “activity change” value does the source give for `CCCCCCCCCOC(=O)c1ccccc1C(=O)OCCCCCCCCC` here?
Answer: -3.9%

Question: For `CN(C)CCCO[C@@H]1[C@H]2OC(C)(C)O[C@H]2O[C@@H]1C(O)CO` (stereo not given in full), which “activity change” value is on record?
Answer: -12.2% [at 35.3 µM, active compounds read high]

Question: Which “activity change” value does the source give for `CCO[Si](CC)(OCC)OCC` here?
Answer: -12.3%

Question: With `OC[C@@H](O)C(O)[C@@H](O)CO` (stereo not given in full) as the compound, how does the “activity change” value read?
Answer: -8.1%

Question: With `CC(=O)O[Si](C)(OC(C)=O)OC(C)=O` as the compound, how does the “activity change” value read?
Answer: -8.04%

Question: With `OC[C@H]1O[C@@H](O[C@@H]2[C@@H](CO)O[C@](O)(CO)[C@H]2O)[C@H](O)[C@@H](O)[C@H]1O` as the compound, how does the “activity change” value read?
Answer: 10.7% [at 35.3 µM, active compounds read high]

Question: For `CC(=O)N[C@@H](CO)C(=O)N[C@@H](CC(=O)O)C(=O)N[C@@H](CCCCN)C(=O)N1CCC[C@H]1C(=O)O` (Ac-SDKP-OH), which “activity change” value is on record?
Answer: -5% [at 35.3 µM, active compounds read high]

Question: For `C[C@]12CCC(=O)C=C1CC[C@H]1[C@@H]3CC[C@](O)(C(=O)CO)[C@@]3(C)C[C@H](O)[C@@]12F`, which “activity change” value is on record?
Answer: 0.0814% [at 35.3 µM, active compounds read high]

Question: Which “activity change” value does the source give for `COc1cc(/C=C/C(N)=O)cc(OC)c1OC` here?
Answer: 0.859% [at 35.3 µM, active compounds read high]

Question: With `Cc1cccc(Cl)c1` as the compound, how does the “activity change” value read?
Answer: -4.04%

Question: With `CO[C@@]1(NC(=O)Cc2cccs2)C(=O)N2C(C(=O)O)=C(COC(N)=O)CS[C@@H]21` as the compound, how does the “activity change” value read?
Answer: 11.8% [at 35.3 µM, active compounds read high]

Question: Which “activity change” value does the source give for `c1ccc(-c2nn[nH]n2)cc1` here?
Answer: 3.59%

Question: Which “activity change” value does the source give for `CCCCCCCCCCCCCBr` here?
Answer: -33.5%

Question: For `OCCN1CCOCC1`, which “activity change” value is on record?
Answer: 0.122%

Question: Which “activity change” value does the source give for `O=C(Cl)c1ccccc1[N+](=O)[O-]` here?
Answer: 10.2%

Question: Which “activity change” value does the source give for `CC1=C(C(=O)O)N2C(=O)[C@@H](NC(=O)[C@H](N)c3ccccc3)[C@H]2SC1` here?
Answer: 1.99% [at 35.3 µM, active compounds read high]

Question: For `CN(C)CCN(C)CCO`, which “activity change” value is on record?
Answer: -18.4%

Question: Which activity change does the source give for `O=S(=O)(O)c1ccc2c(N=Nc3ccc(S(=O)(=O)O)c4ccccc34)c(O)c(S(=O)(=O)O)cc2c1` here?
Answer: 9.08% [at 6.97 µM, active compounds read high]

Question: Which “activity change” value does the source give for `O=C(O)CNC(=O)CNC(=O)CNC(=O)CSC(=O)c1ccccc1` here?
Answer: 5.02% [at 35.3 µM, active compounds read high]

Question: With `N#Cc1cscn1` as the compound, how does the “activity change” value read?
Answer: -9.99%

Question: For `CC(=O)c1cc(C)oc1C`, which “activity change” value is on record?
Answer: -7.66%

Question: With `Cc1ccc(C)c([N+](=O)[O-])c1` as the compound, how does the “activity change” value read?
Answer: 1.72%

Question: With `Cc1ccnc(N)c1` as the compound, how does the “activity change” value read?
Answer: -4.32%

Question: For `O=C1CCCCO1`, which “activity change” value is on record?
Answer: -9.28%

Question: Which “activity change” value does the source give for `CCCC(=O)Nc1ccc(OCC(O)CNC(C)C)c(C(C)=O)c1` (stereo not given) here?
Answer: -9.48% [at 35.3 µM, active compounds read high]

Question: Which “activity change” value does the source give for `CC(O)COC(C)(C)C` (stereo not given) here?
Answer: 8.24%

Question: For `Cn1c(=O)c2c(ncn2CCO)n(C)c1=O`, which “activity change” value is on record?
Answer: -2.8% [at 35.3 µM, active compounds read high]

Question: Which “activity change” value does the source give for `O=C(O)c1cc2ccccc2nc1C(=O)O` here?
Answer: -5.25%
